Experimental data taken from PubChem BioAssay (Tox21).
Several values for one entry are separate records, joined by “and”; a condition that tells them apart may be missing. Equal values may be shown once. Records with an inconclusive call do not appear. Activity calls are given as the source filed them. Calls come from the whole dose curve; as a rule, active = well fitted activation curve with a large enough effect in the repeat runs; inconclusive = weak or mixed curves; inactive = no such curve, though single readings can be large or run the other way.

Target: Nuclear receptor subfamily 1 group I member 2 (Homo sapiens) (UniProt O75469)
Sequence (O75469 whole entry, looked up): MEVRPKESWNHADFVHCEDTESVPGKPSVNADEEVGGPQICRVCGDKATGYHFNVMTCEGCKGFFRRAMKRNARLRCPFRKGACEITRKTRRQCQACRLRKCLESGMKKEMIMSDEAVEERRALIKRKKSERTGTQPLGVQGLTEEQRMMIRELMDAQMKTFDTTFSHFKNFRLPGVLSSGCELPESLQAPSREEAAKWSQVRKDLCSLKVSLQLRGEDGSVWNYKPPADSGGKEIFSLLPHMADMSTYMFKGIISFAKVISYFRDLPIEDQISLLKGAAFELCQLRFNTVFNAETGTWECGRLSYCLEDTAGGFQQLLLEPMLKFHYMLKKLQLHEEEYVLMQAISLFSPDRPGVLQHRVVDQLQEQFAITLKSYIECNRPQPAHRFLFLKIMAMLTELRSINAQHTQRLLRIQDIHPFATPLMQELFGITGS
Experiment: Human pregnane X receptor (PXR) small molecule agonists, qHTS assay (AID 1346982); note: nearly all actives have a fitted effect of over 35% in size
Conditions: PXR-Luc HepG2, CYP3A4 luciferase reporter, 24 h; series mostly up to 92.4 µM; activation: at the top concentration
Excerpt: National Center for Advancing Translational Sciences [NCATS]
NIH Chemical Genomics Center [NCGC]
U.S. Environmental Protection Agency [EPA]
National Institutes of Environmental Health Sciences [NIEHS]
National Toxicology Program [NTP]
The human pregnane X receptor (hPXR) regulates the expression of several drug metabolizing enzymes and induction of these proteins is a major mechanism for developing drug resistance in cancer. One such key enzyme catalyzing the drug metabolism is cytochrome P450 3A4 (CYP3A4). Changes in CYP3A4 expression affect drug metabolism, thereby reducing the therapeutic efficacy and altering toxicological response to a drug and which finally causes adverse drug interaction. To screen Tox21 libraries for compounds that activate hPXR-mediated CYP3A4 gene expression, PXR-Luc HepG2 cells were used.
PXR-Luc HepG2 cells were dispensed at 2,000 per well in 5uL of assay medium containing 5% charcoal-stripped FBS into white solid bottom 1536-well plates (Corning Life Sciences, Corning, NY) using a Multidrop Combi (Thermo Scientific, Waltham, MA) dispenser. The assay plates were incubated at 37 C and 5% CO2 for 5hr, and then 23nL of compounds dissolved in DMSO and positive control were transferred using a Pintool station (Wako, San Diego, CA). The assay plates were incubated at 37C and 5% CO2 for 24hr. For luciferase read, 4uL of ONE-Glo reagent (Promega Corporation, Madison, WI) was added to each well of the assay plates using Flying Reagent Dispenser (FRD, Aurora Discovery, San Diego, CA) and incubated the assay plates at room temperature for 30min. The luminescence signal was quantified using a ViewLux plate reader (Perkin Elmer, Shelton, CT).
% is set by controls: 0 for no effect and ±100 for the full control effect; potency is the fitted concentration of half-maximal effect.

Row | Structure (SMILES) | activation | Potency
1 | C1OCOCO1 | 0.124% (inactive) | –
2 | Cc1cccc(C)c1NC(=O)C(C)N (stereo not given) | -8.31% [at 42.5 µM] (inactive) | –
3 | CC(C)c1cc2c(cc1S(=O)(=O)O)[C@@]1(C)CCC[C@@](C)(C(=O)O)[C@@H]1CC2 | -3.16% [at 42.5 µM] (inactive) | –
4 | Cn1cc(S(C)=O)c(=O)c2ccc(F)cc21 (stereo not given) | -8.86% [at 42.5 µM] (inactive) | –
5 | NC(=O)Nc1ccccc1 | -4.87% (inactive) | –
6 | CCCCC/C=C\CCC=O | 1.91% (inactive) | –
7 | CC(C)CCCC(C)N (stereo not given) | -6.48% [at 42.5 µM] (inactive) | –
8 | CCCCNC(=O)NCCCC | 19.4% (inactive) | –
9 | CCOC(=O)CCC(C)=O | -6.54% (inactive) | –
10 | Nc1ccccc1S(=O)(=O)O | 2.57% (inactive) | –
11 | CCCCCCOC(=O)CCCCC(=O)OCCCCCC | -3.1% (inactive) | –
12 | O=C1CCCCCCCCCCCN1 | – | 48.5 µM (active) and 27.3 µM (active)
13 | CC1=CC(C)C(C=O)CC1 (stereo not given) | -18.2% (inactive) | –
14 | C=C(C)C(=O)OCCCCCCCC(C)C | – | 0.87 µM (active)
15 | N#Cc1ccc(C2CCCc3cncn32)cc1 (stereo not given) | -4.81% [at 42.5 µM] (inactive) | –
16 | NS(=O)(=O)c1cc(C(=O)O)cc(N2CCCC2)c1Oc1ccccc1 | -8.5% [at 42.5 µM] (inactive) | –
17 | CC(=O)Nc1c(I)cc(I)c(C(=O)O)c1I | -4.49% [at 42.5 µM] (inactive) | –
18 | CN1C(=O)N(C)C(O)C1O (stereo not given) | 10.4% (inactive) | –
19 | O=C(c1ccccc1)C1CCCCC1 | 18.1% (inactive) | –
20 | CC(C)(C)c1nnc(NS(=O)(=O)c2ccccc2)s1 | – | 11.9 µM (active)

Row | Structure (SMILES) | activation | Potency
21 | NCCCNCCSP(=O)(O)O | -4.2% [at 8.39 µM] (inactive) | –
22 | O=C1OC(=O)C2CCCCC12 (stereo not given) | 14.2% (inactive) | –
23 | CCCCCOC(=O)CCCCC | -0.608% (inactive) | –
24 | CC(C)OC(=O)c1ccccc1 | 15.2% (inactive) | –
25 | FC1(F)C(F)(F)C(F)(F)C2(F)C(F)(F)C(F)(F)C(F)(F)C(F)(F)C2(F)C1(F)F (stereo not given) | -16.6% [at 42.5 µM] (inactive) | –
26 | CCCCCCCCCCCC | 9.58% (inactive) | –
27 | COc1ccccc1OCC(O)CN1CCN(CC(=O)Nc2c(C)cccc2C)CC1 (stereo not given) | -6.71% [at 42.5 µM] (inactive) | –
28 | CC/C=C\CC/C=C/CO | 7.94% (inactive) | –
29 | Cc1ccc(=O)n(-c2ccccc2)c1 | 0.869% [at 42.5 µM] (inactive) | –
30 | Cn1c(N)c(N=O)c(=O)n(C)c1=O | 4.12% (inactive) | –
31 | Cc1cnc(NS(=O)(=O)c2ccc(N)cc2)nc1 | -1.86% [at 42.5 µM] (inactive) | –
32 | NC(CSCC(=O)O)C(=O)O (stereo not given) | -9.84% [at 42.5 µM] (inactive) | –
33 | O=C1CCCN1C1CCCCC1 | 30.8% (inactive) | –
34 | O=c1n(CCO)c(=O)n(CCO)c(=O)n1CCO | 1.21% (inactive) | –
35 | N=C(N)c1ccccc1 | 10.9% (inactive) | –
36 | CCCCOCCOCCOCCCC | -4.2% (inactive) | –
37 | Nc1cc(=O)[nH]c(N)n1 | -5.63% [at 42.5 µM] (inactive) | –
38 | CCN(CC)CCNC(=O)c1cc(S(C)(=O)=O)ccc1OC | -22.5% [at 42.5 µM] (inactive) | –
39 | CC(C)NCCCC1(C(N)=O)c2ccccc2-c2ccccc21 | – | 23.7 µM (active)
40 | Cc1ccc(C#N)cc1 | 10.7% (inactive) | –
